According to PubChem BioAssay (EPA / NIEHS):
Several values for one entry are separate records, joined by “and”; a condition that tells them apart may be missing. Equal entries are not always repeated. Records with an inconclusive call do not appear. Some structures have more than one record in an assay (separate samples or runs), and their calls can disagree. Activity calls are given as the source filed them. How the source made its calls, unless noted: active means hit-call score of the fitted dose curve at least 0.9, where 1 is the maximum; inactive means score below 0.9.

Assays:
[1] = molecular target: Retinoic acid receptor RXR-alpha (Homo sapiens) (UniProt P19793); assay: ATG_RXRa_TRANS: Attagene TRANS-FACTORIAL HepG2 Assay for human Retinoid X Receptor alpha (RXRa) (AID 2283012; active means hit-call score of the fitted dose curve at least 0.9, where 1 is the maximum)
Chain of Retinoic acid receptor RXR-alpha (Homo sapiens) (P19793 whole entry, looked up, the tested form may be a part): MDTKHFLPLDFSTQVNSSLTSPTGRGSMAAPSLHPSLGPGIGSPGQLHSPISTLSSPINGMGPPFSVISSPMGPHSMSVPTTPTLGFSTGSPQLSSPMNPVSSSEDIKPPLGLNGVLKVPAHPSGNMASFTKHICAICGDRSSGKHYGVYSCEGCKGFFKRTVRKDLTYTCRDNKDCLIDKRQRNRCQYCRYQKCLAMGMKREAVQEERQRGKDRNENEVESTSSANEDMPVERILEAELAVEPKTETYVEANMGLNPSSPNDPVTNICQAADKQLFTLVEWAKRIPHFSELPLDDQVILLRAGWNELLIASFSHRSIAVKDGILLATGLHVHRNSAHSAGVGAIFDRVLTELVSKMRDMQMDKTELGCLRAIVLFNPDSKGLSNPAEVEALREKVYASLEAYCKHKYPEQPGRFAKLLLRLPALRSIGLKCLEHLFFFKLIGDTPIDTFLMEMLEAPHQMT
Procedure, shortened: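 HepG2 cells transiently transfected with multiplexed GAL4-UAS reporter units and chimeric NR-GAL4 fusions, dosed 24 h. Reporter mRNA measured by RT-PCR, FAM labelling, HpaI digestion and capillary electrophoresis; gain-of-signal fitted relative to DMSO baseline.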

[2] = molecular target: human Retinoid X Receptor beta (RXRb), RXRB (gene 6257) (UniProt P28702); assay: ATG_RXRb_TRANS: Attagene TRANS-FACTORIAL HepG2 Assay for human Retinoid X Receptor beta (RXRb) (AID 2283013; active means hit-call score of the fitted dose curve at least 0.9, where 1 is the maximum)
Chain of human Retinoid X Receptor beta (RXRb), RXRB (gene 6257) (P28702 whole entry, looked up, the tested form may be a part): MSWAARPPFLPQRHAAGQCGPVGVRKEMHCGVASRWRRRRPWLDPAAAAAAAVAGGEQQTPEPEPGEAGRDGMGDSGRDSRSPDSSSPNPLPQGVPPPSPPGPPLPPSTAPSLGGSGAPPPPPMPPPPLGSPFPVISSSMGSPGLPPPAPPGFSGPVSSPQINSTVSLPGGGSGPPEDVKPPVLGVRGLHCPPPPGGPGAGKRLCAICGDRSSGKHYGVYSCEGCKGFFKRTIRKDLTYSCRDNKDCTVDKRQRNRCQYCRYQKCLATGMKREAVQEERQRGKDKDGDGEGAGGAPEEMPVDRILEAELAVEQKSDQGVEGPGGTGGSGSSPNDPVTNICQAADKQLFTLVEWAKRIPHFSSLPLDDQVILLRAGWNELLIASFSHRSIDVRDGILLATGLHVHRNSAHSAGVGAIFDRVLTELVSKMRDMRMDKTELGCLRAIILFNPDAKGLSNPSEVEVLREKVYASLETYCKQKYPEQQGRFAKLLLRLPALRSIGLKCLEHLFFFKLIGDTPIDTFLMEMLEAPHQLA
Procedure, shortened: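 HepG2 cells transiently transfected with multiplexed reporter units driven by GAL4-UAS and exogenous chimeric NR-Gal4 proteins; treated 24 h. Reporter mRNA measured by RT-PCR, 6-FAM labelling and capillary electrophoresis; gain-of-signal fitted versus DMSO baseline.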

[3] = read-out: E-selectin (Homo sapiens) (UniProt P16581); assay: BSK_3C_Eselectin: BioMAP Diversity Plus: 3C Assay for Eselectin Biomarker Activity (AID 2283015); conditions: primary human endothelial cells (HUVEC); actives raise or lower the signal
Procedure, shortened: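 ELISA read-out of E-selectin on endothelial monolayers after 24 h chemical treatment. Human umbilical vein primary cells served as the system, with DMSO defining baseline activity for bidirectional fitting.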

[4] = read-out: Interleukin-1 alpha (IL1a), IL1A (gene 3552); assay: BSK_BE3C_IL1a: BioMAP Diversity Plus: BE3C Assay for Interleukin-1 alpha (IL1a) Biomarker Activity (AID 2283016); conditions: primary human bronchial epithelial cells; actives raise or lower the signal
Procedure, shortened: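 Human primary bronchial epithelial cells (BE3C system) were dosed with compound and IL-1a measured by ELISA 24 h later. Activity was fitted bidirectionally against DMSO baseline; cytotoxicity was tracked in parallel cultures by SRB total-protein staining.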

[5] = read-out: Monocyte Chemoattractant Protein-1 (MCP1), CCL2 (gene 6347); assay: BSK_3C_MCP1: BioMAP Diversity Plus: 3C Assay for Monocyte Chemoattractant Protein-1 (MCP1) Biomarker Activity (AID 2283017); conditions: primary human endothelial cells (HUVEC); actives raise or lower the signal
Procedure, shortened: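 ELISA read-out of MCP-1 from human umbilical vein endothelial cell cultures harvested 24 h post-dosing. Gain or loss of signal was fitted relative to DMSO.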

[6] = read-out: Monocyte Chemoattractant Protein-1 (MCP1), CCL2 (gene 6347); assay: BSK_4H_MCP1: BioMAP Diversity Plus: 4H Assay for Monocyte Chemoattractant Protein-1 (MCP1) Biomarker Activity (AID 2283018); conditions: primary human endothelial cells (HUVEC); actives raise or lower the signal
Procedure, shortened: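 Human umbilical vein endothelial cells (4H system) dosed with chemical; MCP-1 measured by ELISA 24 h after dosing. Bidirectional curve fitting against DMSO negative control as baseline; parallel SRB total-protein staining tracks overt cytotoxicity.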

[7] = read-out: Human Leukocyte Antigen - DR isotype (HLADR), HLA-DRA (gene 3122); assay: BSK_3C_HLADR: BioMAP Diversity Plus: 3C Assay for Human Leukocyte Antigen - DR isotype (HLADR) Biomarker Activity (AID 2283019); conditions: primary human endothelial cells (HUVEC); actives raise or lower the signal
Procedure, shortened: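 ELISA readout of surface HLA-DR on human umbilical vein endothelium, taken 24 h after chemical treatment. Gain- and loss-of-signal were both fitted relative to DMSO.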

[8] = read-out: Interleukin-8 (IL8), CXCL8 (gene 3576); assay: BSK_3C_IL8: BioMAP Diversity Plus: 3C Assay for Interleukin-8 (IL8) Biomarker Activity (AID 2283020); conditions: primary human endothelial cells (HUVEC); actives raise or lower the signal
Procedure, shortened: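 Primary human umbilical vein endothelial cells (3C system) were exposed to test chemical for 24 h, then IL-8 was quantified by ELISA. Responses were fitted bidirectionally against DMSO vehicle as baseline.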

[9] = molecular target: human Vitamin D Receptor (VDR), VDR (gene 7421) (UniProt P11473); assay: ATG_VDR_TRANS: Attagene TRANS-FACTORIAL HepG2 Assay for human Vitamin D Receptor (VDR) (AID 2283022; active means hit-call score of the fitted dose curve at least 0.9, where 1 is the maximum)
Chain of human Vitamin D Receptor (VDR), VDR (gene 7421) (P11473 whole entry, looked up, the tested form may be a part): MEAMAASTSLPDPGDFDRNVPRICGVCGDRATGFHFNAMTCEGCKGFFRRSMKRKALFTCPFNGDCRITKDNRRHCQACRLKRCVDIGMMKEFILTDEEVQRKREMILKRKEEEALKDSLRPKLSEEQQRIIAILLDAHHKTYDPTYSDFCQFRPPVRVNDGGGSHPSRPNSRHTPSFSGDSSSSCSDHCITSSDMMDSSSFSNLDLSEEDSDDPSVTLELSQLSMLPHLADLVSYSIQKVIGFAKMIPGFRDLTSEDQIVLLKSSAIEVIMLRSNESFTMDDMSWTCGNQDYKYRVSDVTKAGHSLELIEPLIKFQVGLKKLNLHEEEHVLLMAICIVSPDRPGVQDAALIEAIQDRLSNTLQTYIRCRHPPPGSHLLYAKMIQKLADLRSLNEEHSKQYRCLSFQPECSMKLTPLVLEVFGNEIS
Procedure, shortened: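 Steps: transfect HepG2 with GAL4-UAS-driven reporter constructs; dose compounds 24 h; isolate RNA, reverse-transcribe, PCR-amplify with 6-FAM-labelled primer extension and HpaI digestion; quantify fragments by capillary electrophoresis relative to DMSO.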

[10] = BSK_3C_SRB: Viability Assessment in the BioMAP Diversity Plus: 3C Assay (AID 2283023); conditions: primary human endothelial cells (HUVEC);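 further: fitted both ways against DMSO so a hit may be signal rise or drop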
Procedure, shortened: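 Absorbance at 560 nm of sulforhodamine B-stained (0.1%) total protein served as a cytotoxicity readout in human umbilical vein endothelial cells, 24 h after chemical treatment. Signal was fitted bidirectionally relative to DMSO.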

[11] = read-out: Pselectin, SELP (gene 6403); assay: BSK_4H_Pselectin: BioMAP Diversity Plus: 4H Assay for Pselectin Biomarker Activity (AID 2283026); conditions: primary human endothelial cells (HUVEC); actives raise or lower the signal
Procedure, shortened: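 Primary human umbilical vein endothelial cells were exposed to test chemical for 24 h, then cell-surface P-selectin was quantified by ELISA. Activity was fitted bidirectionally against DMSO as negative control and baseline.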

[12] = BSK_BE3C_SRB: Viability Assessment in the BioMAP Diversity Plus: BE3C Assay (AID 2283028); conditions: primary human bronchial epithelial cells
Procedure, shortened: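 Cells (human bronchial epithelial, primary) are treated with chemicals, and after 24 h the parallel cultures are fixed in 10% TCA. These are then stained with 0.1% SRB and read at 560 nm. Gain or loss of signal is fitted relative to DMSO.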

[13] = read-out: Thrombomodulin, THBD (gene 7056); assay: BSK_3C_Thrombomodulin: BioMAP Diversity Plus: 3C Assay for Thrombomodulin Biomarker Activity (AID 2283029); conditions: primary human endothelial cells (HUVEC); actives raise or lower the signal
Procedure, shortened: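 Primary human umbilical vein endothelial cells (3C system) were exposed to chemical for 24 h, then thrombomodulin levels were measured by ELISA. Activity was fitted bidirectionally against the DMSO negative control as baseline.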

[14] = read-out: Urokinase-type plasminogen activator receptor (uPAR), PLAUR (gene 5329); assay: BSK_4H_uPAR: BioMAP Diversity Plus: 4H Assay for Urokinase-type plasminogen activator receptor (uPAR) Biomarker Activity (AID 2283030); conditions: primary human endothelial cells (HUVEC); actives raise or lower the signal
Procedure, shortened: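 Cell-surface uPAR ELISA signal, measured 24 h after dosing human umbilical vein endothelial cells, was analyzed with bidirectional fitting relative to DMSO. Parallel SRB staining of total protein tracked overt cytotoxicity.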

[15] = molecular target: human Thyroid Receptor alpha (THRa1), THRA (gene 7067) (UniProt P10827); assay: ATG_THRa1_TRANS: Attagene TRANS-FACTORIAL HepG2 Assay for human Thyroid Receptor alpha (THRa1) (AID 2283014; active means hit-call score of the fitted dose curve at least 0.9, where 1 is the maximum)
Chain of human Thyroid Receptor alpha (THRa1), THRA (gene 7067) (P10827 whole entry, looked up, the tested form may be a part): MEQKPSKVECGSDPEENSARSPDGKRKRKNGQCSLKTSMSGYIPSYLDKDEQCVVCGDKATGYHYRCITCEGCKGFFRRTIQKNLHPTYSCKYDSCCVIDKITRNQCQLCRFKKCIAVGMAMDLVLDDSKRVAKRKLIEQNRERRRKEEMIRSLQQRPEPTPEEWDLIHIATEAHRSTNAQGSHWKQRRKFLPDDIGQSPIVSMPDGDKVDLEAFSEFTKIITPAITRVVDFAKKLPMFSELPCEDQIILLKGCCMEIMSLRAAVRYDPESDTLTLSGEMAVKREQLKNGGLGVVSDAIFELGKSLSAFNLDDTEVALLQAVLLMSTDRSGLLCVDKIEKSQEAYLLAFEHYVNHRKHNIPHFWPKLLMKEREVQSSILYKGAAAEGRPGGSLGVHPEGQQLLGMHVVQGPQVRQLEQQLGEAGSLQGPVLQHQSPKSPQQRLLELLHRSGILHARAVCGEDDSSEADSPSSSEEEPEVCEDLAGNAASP
Procedure, shortened: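 Reporter transcript induction, read by capillary electrophoresis of 6-FAM-labelled RT-PCR products, reflects activity of a transfected THRa1-Gal4 fusion in HepG2 liver cells. Cells were dosed for 24 h; activity was fitted in the positive direction against DMSO.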

[16] = read-out: Matrix Metallopeptidase 1 (MMP1), MMP1 (gene 4312); assay: BSK_BE3C_MMP1: BioMAP Diversity Plus: BE3C Assay for Matrix Metallopeptidase 1 (MMP1) Biomarker Activity (AID 2283024); conditions: primary human bronchial epithelial cells; actives raise or lower the signal
Procedure, shortened: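 Primary human bronchial epithelial cells were dosed with test chemicals, and MMP1 levels were measured by ELISA 24 h later. Data were fitted bidirectionally against DMSO as the negative control and activity baseline.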

Measured: AC50

Chain of E-selectin (Homo sapiens) (P16581 whole entry, looked up): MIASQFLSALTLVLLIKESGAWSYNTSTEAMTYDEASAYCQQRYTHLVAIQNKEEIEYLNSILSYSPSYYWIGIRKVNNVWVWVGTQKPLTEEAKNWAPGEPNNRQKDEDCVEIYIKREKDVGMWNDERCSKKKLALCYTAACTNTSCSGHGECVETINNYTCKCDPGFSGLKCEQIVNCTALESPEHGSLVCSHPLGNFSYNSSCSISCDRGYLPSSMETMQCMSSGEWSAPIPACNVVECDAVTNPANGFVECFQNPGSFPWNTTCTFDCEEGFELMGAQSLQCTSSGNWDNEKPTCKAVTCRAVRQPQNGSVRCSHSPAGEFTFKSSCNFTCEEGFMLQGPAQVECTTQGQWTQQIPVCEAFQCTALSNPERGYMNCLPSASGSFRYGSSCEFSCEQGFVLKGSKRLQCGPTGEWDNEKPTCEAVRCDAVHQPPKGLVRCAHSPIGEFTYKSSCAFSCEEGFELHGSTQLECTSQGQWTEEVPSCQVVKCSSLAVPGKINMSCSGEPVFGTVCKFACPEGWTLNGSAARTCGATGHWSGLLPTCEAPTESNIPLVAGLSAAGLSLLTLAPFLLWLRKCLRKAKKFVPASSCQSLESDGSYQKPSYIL

CCCCCCCCCCCCS
active: [3] 20 µM | [5] 29.5 µM | [6] 23.8 µM | [7] 20 µM | [8] 20 µM | [10] 26.5 µM | [11] 20 µM
not listed: [15] | [16]
inactive: all other assays above

CCCCCCCC(=O)N(C)C
inactive: [1] | [15] | [9]

O=C1CCC(=O)N1
inactive: [1] | [15]

CCCCCCCCCCO[C@@H]1O[C@H](CO)[C@@H](O)[C@H](O)[C@H]1O
inactive: [2]

OC[C@@H](O)[C@H](O)[C@@H](O)[C@@H](O)CO
inactive: [1] | [9]
active: [2] 54.2 µM

CCCc1ccc(N)cc1
inactive: [1] | [9]

CCC(C)(C)C1CCC(OC)CC1 (configuration not stated)
inactive: [2] | [15]

CCCCC/C=C\C=C\C(=O)OCC
inactive: [1] | [9]

c1ccc(OCCOc2ccccc2)cc1
not listed: [2] | [16]
inactive: all other assays above

CN(C)C(=O)Nc1ccccc1
inactive: [15] | [9]

C=C/C(C)=C/C/C=C(\C)CCC=C(C)C
inactive: [2] | [9]

C=C(C)C(N)=O
not listed: [1] | [2] | [16]
inactive: all other assays above

CCCO
inactive: [9]

C=C(C)C(=O)OCCC(F)(F)C(F)(F)C(F)(F)C(F)(F)C(F)(F)C(F)(F)C(F)(F)C(F)(F)F
not listed: [1] | [2] | [9] | [15] | [16]
inactive: all other assays above

CC(=O)c1ccc(C)cc1
not listed: [1] | [9] | [15] | [16]
inactive: all other assays above

C=CC(O)CCCCC (configuration not stated)
inactive: [15] | [9]

CC(=O)c1cccnc1
inactive: [15] | [9]

CC1COC(=O)O1 (configuration not stated)
inactive: [15]

CCOC(=O)CCCCCCCCC(=O)OCC
not listed: [1] | [9] | [15] | [16]
inactive: all other assays above

CCOC(=O)COC(=O)c1ccccc1C(=O)OCC
inactive: [9]

CCCCCCCCCCOC(=O)c1ccccc1C(=O)OCCCCCCCC
inactive: [15] | [9]

CCCCOCCOCCO
not listed: [1] | [2] | [9]
inactive: all other assays above

CCCCCCOC(C)=O
inactive: [9]

CCC(CC)CO
inactive: [2] | [15] | [9]

C=C(C)C(=O)OCCC(C)OC(=O)C(=C)C (configuration not stated)
inactive: [2] | [9]

C=C(C)C(=O)OCCN(C)C
inactive: [9]

OCCCO
inactive: [2] | [15] | [9]

O=C(O)C(F)(F)C(F)(F)C(F)(F)C(F)(F)C(F)(F)C(F)(F)C(F)(F)C(F)F
inactive: [3] | [4] | [5] | [6] | [7] | [8] | [10] | [11] | [12] | [13] | [14]
active: [11] 19.5 µM

C=C(F)C(=O)OC(C(F)(F)F)C(F)(F)F
not listed: [1] | [2] | [9] | [15] | [16]
inactive: all other assays above

CC1=C(C=O)C(C)(C)CCC1
inactive: [15] | [9]

CCCCCCOc1ccc(O)cc1
inactive: [2] | [9]

CC(C)OB(OC(C)C)OC(C)C
inactive: [15]

Cc1cccc(C)c1
inactive: [15] | [9]

O=S(=O)(O)C(F)(F)C(F)(F)OC(F)(F)C(F)(F)F
inactive: [3] | [4] | [5] | [6] | [7] | [8] | [10] | [11] | [12] | [13] | [14]
active: [8] 5.95 µM

O=C(O)C(F)(F)OC(F)(F)C(F)(F)OC(F)(F)C(F)(F)C(F)(F)C(F)(F)F
active: [4] 50.4 µM and 55.2 µM | [10] 46 µM
inactive: [3] | [5] | [6] | [7] | [8] | [10] | [11] | [12] | [13] | [14]

CC(C)N(c1ccccc1)C(C)C
inactive: [2] | [15] | [9]

CC/C=C\C#N
inactive: [15] | [9]

COc1ccc2[nH]cc(CCNC(C)=O)c2c1
inactive: [2] | [15] | [9]

CC1(C)CC(=O)CC(C)(C)N1
inactive: [9]

CN(C)C
inactive: [9]

C1COCO1
inactive: [15]

OCC(F)(OC(F)(F)C(F)(OC(F)(F)C(F)(F)C(F)(F)F)C(F)(F)F)C(F)(F)F (configuration not stated)
active: [3] 3.09 µM and 3.33 µM | [5] 4.24 µM | [6] 3.33 µM | [7] 2.65 µM and 4.85 µM | [8] 6.2 µM | [10] 4.48 µM and 3.3 µM | [11] 4.38 µM | [13] 4.76 µM and 2.31 µM
inactive: [4] | [5] | [6] | [8] | [11] | [12] | [14]

CCNC(=S)NCC
inactive: [2] | [9]

CC1=CC[C@@H](C(C)(C)O)CC1
inactive: [2] | [15] | [9]
